Compound activity: PubChem, several laboratories
Compounds with a hit are over-represented: about 12% of the library has one in this group of screens.
L major viab: reduces viability of Leishmania major promastigotes; inhibition, % at 10 µM; AID 1063; resazurin fluorescence viability; 200,000 compounds, 9% hits; in the data active means inhibition above about 50%;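 further: promastigotes grown with compound for 44 hours at 28 °C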
ROMK primary: modulates human ROMK potassium channel activity. P48048. Tet-inducible ROMK, thallium flux fluorescence; actives lie on both sides. B-score at 10 µM. 130,000 compounds, 2% hits. AID 1918;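 active means signal ratio slope over the read window, or its plate-corrected B-score, at least 3 SD from the plate mean, either direction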;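 further: B-score of the F/F0 ratio slope over 7 to 12 s after thallium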
Calpain2 inh: blocks pig calpain II enzyme activity. inhibition, % at 16 µM. purified calpain II, fluorogenic peptide substrate, 30 min. 220,000 compounds, 0.37% hits;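 active means inhibition above about 50%, limit read from the data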
WT yeast gro inh: growth inhibition of WT yeast, mitochondrial fusion screen. inhibition, % at 10 µM. mitochondrial fusion phenotypic screen, WT strain. 190,000 compounds, 2.1% hits; in the data active means inhibition above about 58%; tested in S. cerevisiae
KCC2 mod: KCC2 (human) Cl- transport modulation; KCC2 cells, thallium flux FluoZin-2 fluorescence; B-score of Tl+ flux slope (higher = more flux/activation; lower = inhibition) at 10 µM; 190,000 compounds, 2.2% hits;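 active means thallium flux slope and its plate-corrected score both differing from the plate sample mean at a set confidence after two filtering rounds, in either direction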;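 further: slope of fluorescence scaled to starting intensity during 10 to 20 s after thallium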
An asterisk follows results filed as active; i = inactive; / = no result shown.

SMILES	L major viab	ROMK primary	Calpain2 inh	WT yeast gro inh	KCC2 mod
S=c1[nH]nc(-c2ccco2)n1/N=C/c1cccc(Cl)c1Cl	-6	0.47	13	22	49*
Cc1cccc(Cn2nc(-n3cccc3)c3c(C)cc(C)nc32)c1	8	0.37	10	62*	0.012
Cc1ccccc1/C=N/Nc1ccnc2cc(Cl)ccc12	98*	0.68	-24	98	1.6
COc1ccccc1N(C)S(=O)(=O)c1ccc(C(=O)OCC(=O)N(C(C)C)C(C)C)cc1	100*	0.11	-2	3	-0.11
CN(C(=S)NC(=O)CCCOc1ccc(Cl)cc1Cl)c1ccccc1	-2	0.3	15	13	39*
COc1ccc(C(c2nnnn2C2CCCCC2)N2CCN(c3ccccc3)CC2)cc1 (stereo not given)	84*	/	/	/	-1.3
CCc1ccc(NC(=O)C(C)OC(=O)c2cccc(S(=O)(=O)N3CCc4ccccc4C3)c2)cc1 (stereo not given)	89*	/	-18	0	-0.23
CC(=O)c1cc(-c2ccccc2)n(CCC(=O)NC2CCCC2)c1C	0	-0.1	-29	0	0.45
CSc1cccc(NC(=S)N(CCCN2CCC(C)CC2)Cc2cccs2)c1	61*	-2.8	-4	14	-0.76
COc1ccc(NS(=O)(=O)c2cc(NC(=O)C3CC3)ccc2N2CCOCC2)cc1	12	-0.12	15	-11	-0.0091
O=C(CN1C(=O)c2ccccc2C1=O)NCCOc1ccccc1	/	/	5	/	-0.53
O=c1[nH]c(Nc2nc3ccccc3o2)nc2c1CCCC2	95*	/	-31	29	1.2
COCCN1CCn2c(nc3cc([N+](=O)[O-])ccc32)C1	/	/	0	/	0.076
COc1ccc(Nc2nc(C)nc3sc4c(c23)CCC4)cc1O	4	-0.65	-18	3	-0.59
Fc1cccc(Cc2noc(CN3CCCN(C4Cc5ccccc5C4)CC3)n2)c1	88*	/	-48	6	2
O=c1c2c(nc3cc(-c4ccc(Br)cc4)[nH]n13)CCCC2	67*	0.09	-8	2	0.0032
COC(=O)C1CCN(S(=O)(=O)Cc2ccccc2)CC1	-7	0.4	1	-11	-1.4
COc1cccc(-n2c(O)c(C=NCc3ccccn3)c3ccccc3c2=O)c1	/	0.31	7	/	-1.1
NC(=S)N/N=C\c1ccc(-c2cccc(Cl)c2Cl)o1	100*	0.16	12	31	0.33
Cc1ccc(C)n1-c1ccc(C(=O)NC2CCN(Cc3ccccc3)CC2)cc1	81*	-0.85	-7	-8	0.52
O=P(OC1CCCCC1)(OC1CCCCC1)C(O)c1c(Cl)cccc1Cl (stereo not given)	53*	/	9	71*	-0.0092
CC(C)CCNC(=O)c1c(CSc2ccccc2)noc1C(=O)NCc1ccccc1	/	/	28	/	0.48
CSc1ccc(CN2CCN(C(=O)c3ccncc3)CC2)cc1	74*	0.34	27	15	-0.16
Cc1cc(C)c(C)c(S(=O)(=O)N[C@@H](C)C(=O)OCc2cc(=O)n3cc(Br)ccc3n2)c1C	2	0.29	-72	-24	-1.1
O=C(N/N=C/c1cc2c3c(c1O)CCCN3CCC2)c1ccccc1O	100*	/	-80	5	0.81
SMILES	L major viab	ROMK primary	Calpain2 inh	WT yeast gro inh	KCC2 mod
C=CCOc1nc2c(c(=O)n(C)c(=O)n2C)n1Cc1c(Cl)cccc1Cl	64*	-1.5	-9	-1	-1.6
COc1ccc(C(=O)NCc2ccc3c(c2)OCO3)cc1S(=O)(=O)NCc1ccc(Cl)cc1	61*	-0.66	-2	-2	0.5
CCCCc1nc2ccccc2c(=O)n1NC(=O)c1c(O)c2c(n(CC(C)C)c1=O)CCCC2	49	0.11	-234	10	-2.2
COc1ccc(C2=NOC(Cn3c(Cc4ccc(Cl)cc4)nc4c3c(=O)n(C)c(=O)n4C)C2)cc1 (stereo not given)	64*	0.28	-169	37	-1.7
Cc1ccc(SCCNC(=S)Nc2ccc(C)cc2C)cc1	9	/	15	69*	-0.2
Clc1ccc2nc(-c3ccccn3)c(Nc3ccc4c(c3)OCO4)n2c1	100*	0.064	56*	73*	-0.87
CCN(CC(=O)NC(C)C)Cc1nc2c(Br)cc(Br)cc2c(=O)[nH]1	/	/	-25	/	0.23
COC(=O)[C@@]1(Cc2ccc(F)cc2)[C@H]2c3cc(C(=O)N4CCCC4)n(CCc4c[nH]c5ccc(OC)cc45)c3C[C@H]2CN1C(=O)c1ccccc1	79*	-1	-94	20	-0.5
Cc1ccc(-c2[nH]c(-c3ccc(C(=O)O)cc3)nc2-c2ccccc2)cc1	38	/	-442	2	0.015
CCOc1cc(NC(=S)NCC2CCCO2)c(OCC)cc1NC(=O)C1CC1 (stereo not given)	20	-0.64	21	1	-0.045
Cc1nc2ccccc2c2oc(C(=O)Nc3ccc(C(C)C)cc3)cc12	36	/	-198	61*	1
Cc1ccc(Cn2ccc(NC(=O)c3nn(C)cc3Cl)n2)cc1	6	/	11	-2	-2.3
O=C(O)c1ccccc1OCc1ccccc1Br	-1	0.64	-2	1	-0.26
O=S1(=O)C=CC(c2ccccc2)C1 (stereo not given)	/	/	-8	/	0.72
COc1ccc2c(Cl)c(C(=O)NCCCn3ccnc3)sc2c1	100*	/	-19	-1	0.016
CCOC(=O)c1ccc(NC(=O)CN2C(=O)NC3(CCC(C)CC3)C2=O)cc1 (stereo not given)	0	-0.14	-8	1	0.44
CC(=O)c1ccc(S(=O)c2ccccc2)cc1 (stereo not given)	-4	/	-3	5	/
CCN1CCN(CC(=O)c2ccc(OC)cc2)CC1	-1	-0.069	16	-18	-1
Oc1ccccc1CN1CCC(C(O)(c2ccccc2)c2ccccc2)CC1	56*	-1	3	9	1.2
O=C(c1cc(COc2ccc3ncccc3c2)on1)N1CCCCCC1	7	-1.2	3	-1	-1.7
CC(C)=C1C2CCC1C1C(=O)N(NC(=O)COc3ccc(Cl)c(C)c3)C(=O)C21 (stereo not given)	76*	0.52	-5	24	-0.42
OC1CCCN(CC(O)COC(c2ccccc2)c2ccccc2)C1 (stereo not given)	/	/	-19	/	-0.6
O=C(Nc1cccc([N+](=O)[O-])c1)c1ccccc1	/	/	12	/	-0.3
Fc1ccc(-c2nnn3c2nc(NCc2ccccc2)c2ccccc23)cc1	/	-0.15	-187	/	-1
N#Cc1ccc(OCC(=O)OCC(=O)Nc2cc(C(F)(F)F)ccc2N2CCOCC2)cc1	1	/	-15	-5	-0.79
CCC(=C(c1ccc(OC)cc1)c1ccc(OC)cc1)c1cn(CC(O)CN2CCN(C)CC2)c2ccccc12 (stereo not given)	100*	-1.2	-115	80*	-0.12
O=C(NC(c1ccccc1)c1ccccc1)C1CCCO1 (stereo not given)	-4	/	-78	-7	-0.0032
Cc1ccccc1-c1nnn(CC(=O)N2CCN(S(=O)(=O)c3ccc(Cl)cc3)CC2)n1	53*	0.063	20	-3	-0.3
Cc1c(C(=O)N2CCC(C)CC2)sc2ncnc(N(C)c3ccccc3)c12	13	/	22	88*	-0.84
